# According to PubChem BioAssay (NCI):
# About 79,000 compounds went through this panel and 15% of them were active in at least one assay; those are over-represented in the sample as a whole. Unmarked numbers belong to inactive results. Activity calls are given as the source filed them. Rule as the data show it: active = growth inhibition above about 70%; inactive = the rest.
# Key:
# [1] = NCI Yeast Anticancer Drug Screen. Data for the rad52 strain (AID 147);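 also: 0% = growth of vehicle-treated control cultures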; conditions: S. cerevisiae rad52 mutant growth inhibition, hits give high values
# Procedure, shortened: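 DNA repair-defective yeast; compound exposure; growth scored against vehicle controls.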
# [2] = NCI Yeast Anticancer Drug Screen. Data for the wt1 strain (AID 149);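 also: 0% = growth of vehicle-treated wt1 cultures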; conditions: S. cerevisiae wt1 strain (SPY 50644) growth inhibition, hits give high values
# Procedure, shortened: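 wt1 yeast, compound-treated; % growth inhibition vs vehicle control.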
# [3] = NCI Yeast Anticancer Drug Screen. Data for the rad50EPP+ strain (AID 151);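 also: 0% = growth of vehicle-treated control cultures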; conditions: S. cerevisiae rad50 mutant strain, hits give high values
# Procedure, shortened: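 rad50EPP+ yeast treated with test compounds. Readout: growth vs vehicle control.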
# [4] = NCI Yeast Anticancer Drug Screen. Data for the mgt1 strain (AID 153); conditions: S. cerevisiae mgt1 mutant growth inhibition, hits give high values
# Procedure, shortened: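 Growth inhibition relative to vehicle controls was scored for the mgt1 yeast strain after compound exposure.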
# [5] = NCI Yeast Anticancer Drug Screen. Data for the rad50 strain (AID 155);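 also: 0% = growth of vehicle-only cultures of the same strain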; conditions: S. cerevisiae rad50 strain growth inhibition, hits give high values
# Procedure, shortened: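 Genetically altered yeast (DNA repair pathway); compound treatment; growth inhibition vs vehicle ctrl.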
# [6] = NCI Yeast Anticancer Drug Screen. Data for the mec2-1 strain (AID 157); conditions: S. cerevisiae mec2-1 strain, hits give high values
# Procedure, shortened: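 Growth inhibition is read against vehicle-treated controls after compound exposure of the mec2-1 yeast strain, which is defective in DNA damage repair or cell cycle control.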
# [7] = NCI Yeast Anticancer Drug Screen. Data for the rad14 strain (AID 159);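 also: 0% = growth of vehicle-treated control cultures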; conditions: S. cerevisiae rad14 strain growth inhibition, hits give high values
# Procedure, shortened: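 Test compounds were applied to a repair-deficient yeast strain. Its growth was then compared with that of cultures given vehicle alone, and inhibition was expressed relative to those controls.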
# [8] = NCI Yeast Anticancer Drug Screen. Data for the sgs1 mgt1 strain (AID 161);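 also: 0% = growth of cultures given vehicle only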; conditions: S. cerevisiae sgs1 mgt1 strain, hits give high values
# Procedure, shortened: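 Growth of a repair-deficient yeast mutant was monitored after compound treatment and expressed as inhibition relative to vehicle-treated cultures.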
# [9] = NCI Yeast Anticancer Drug Screen. Data for the CLN2oe strain (AID 163);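 also: 0% = growth of vehicle-only control cultures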; conditions: S. cerevisiae CLN2oe strain, hits give high values
# Procedure, shortened: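 Compound-treated yeast; growth vs vehicle ctrl = % inhibition. Genetically altered strain (cell-cycle control).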
# [10] = NCI Yeast Anticancer Drug Screen. Data for the cln2 rad14 strain (AID 165);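 also: 0% = growth equal to vehicle treated cultures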; conditions: S. cerevisiae cln2 rad14 strain, hits give high values
# Procedure, shortened: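 Growth inhibition, relative to vehicle-treated controls, is the read-out. The test organism is a yeast strain with defined genetic alterations, cln2 rad14.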
# [11] = NCI Yeast Anticancer Drug Screen. Data for the bub3 strain (AID 167); conditions: S. cerevisiae bub3 mutant strain, hits give high values
# Procedure, shortened: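 Yeast carrying a defined mutation is treated with each compound, and growth is compared with that of vehicle-exposed cells to give inhibition.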
# [12] = NCI Yeast Anticancer Drug Screen. Data for the wt2 strain (AID 169);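 also: 0% = growth of vehicle-treated yeast cultures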; conditions: S. cerevisiae wt2 strain growth inhibition, hits give high values
# Procedure, shortened: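 Compound exposure of yeast; growth compared with vehicle controls; inhibition reported.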
# [13] = NCI Yeast Anticancer Drug Screen. Data for the mlh1 strain (AID 171);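 also: 0% = growth of vehicle-treated control cultures of the same strain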; conditions: S. cerevisiae mlh1 strain growth inhibition, hits give high values
# Procedure, shortened: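 Compounds are applied to a genetically altered yeast strain, and its growth is compared with that of vehicle-treated cultures to give percent inhibition.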
# [14] = NCI Yeast Anticancer Drug Screen. Data for the sgs1 strain (AID 173);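 also: 0% = growth of vehicle-only control cultures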; conditions: S. cerevisiae sgs1 mutant, hits give high values
# Procedure, shortened: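 Compounds applied to genetically altered yeast; growth compared with vehicle-treated cultures to give % inhibition.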
# [15] = NCI Yeast Anticancer Drug Screen. Data for the mlh1 rad18 strain (AID 175); conditions: S. cerevisiae mlh1 rad18 strain growth inhibition, hits give high values
# Procedure, shortened: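 Cells of a genetically altered yeast strain, deficient in DNA damage repair, were treated with compound. Their growth was then compared with that of vehicle-treated cultures to give inhibition.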
# [16] = NCI Yeast Anticancer Drug Screen. Data for the rad18 strain (AID 177); conditions: S. cerevisiae rad18 mutant growth inhibition, hits give high values
# Procedure, shortened: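 Compounds are applied to a repair-deficient yeast strain, and growth is compared with that of vehicle-treated cultures to give percent inhibition.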
# [17] = at 5.0 µM (retest, dose inferred, filed as 0.5)
# [18] = at 50.0 µM (retest, dose inferred, filed as 5.0)
compound,measurement,setting,value
CC(C(=O)N1C(=O)N(C(=O)[C@H](C)C(O)c2ccccc2)[C@H](c2ccccc2)[C@H]1c1ccccc1)[C@@H](O)c1ccccc1 (stereo partly drawn),growth inhibition,[1]; at 1.2 µM,-1%
same,growth inhibition,[1]; at 3.7 µM,-2%
same,growth inhibition,[1]; at 11.0 µM,11%
same,growth inhibition,[1]; at 33.0 µM,37%
same,growth inhibition,[1]; at 100.0 µM,62%
same,growth inhibition,[2]; at 1.2 µM,1%
same,growth inhibition,[2]; at 3.7 µM,-1%
same,growth inhibition,[2]; at 11.0 µM,-2%
same,growth inhibition,[2]; at 33.0 µM,17%
same,growth inhibition,[2]; at 100.0 µM,36%
same,growth inhibition,[3]; at 1.2 µM,-4%
same,growth inhibition,[3]; at 3.7 µM,-4%
same,growth inhibition,[3]; at 11.0 µM,-1%
same,growth inhibition,[3]; at 33.0 µM,-3%
same,growth inhibition,[3]; at 100.0 µM,-11%
same,growth inhibition,[4]; at 1.2 µM,-6%
same,growth inhibition,[4]; at 3.7 µM,-9%
same,growth inhibition,[4]; at 11.0 µM,4%
same,growth inhibition,[4]; at 33.0 µM,25%
same,growth inhibition,[4]; at 100.0 µM,59%
same,growth inhibition,[5]; at 1.2 µM,-7%
same,growth inhibition,[5]; at 3.7 µM,-15%
same,growth inhibition,[5]; [17],-5%
same,growth inhibition,[5]; at 11.0 µM,-9%
same,growth inhibition,[5]; at 33.0 µM,41%
same,growth inhibition,[5]; [18],39%
same,growth inhibition,[5]; at 50.0 µM,80.1% (active)
same,growth inhibition,[5]; at 100.0 µM,56%
same,growth inhibition,[6]; at 1.2 µM,-5%
same,growth inhibition,[6]; at 3.7 µM,-1%
same,growth inhibition,[6]; [17],-14%
same,growth inhibition,[6]; at 11.0 µM,8%
same,growth inhibition,[6]; at 33.0 µM,33%
same,growth inhibition,[6]; [18],51%
same,growth inhibition,[6]; at 50.0 µM,73.2% (active)
same,growth inhibition,[6]; at 100.0 µM,55%
same,growth inhibition,[7]; at 1.2 µM,-7%
same,growth inhibition,[7]; at 3.7 µM,-12%
same,growth inhibition,[7]; at 11.0 µM,1%
same,growth inhibition,[7]; at 33.0 µM,15%
same,growth inhibition,[7]; at 100.0 µM,36%
same,growth inhibition,[8]; [17],-12%
same,growth inhibition,[8]; [18],38%
same,growth inhibition,[8]; at 50.0 µM,83.4% (active)
same,growth inhibition,[9]; at 1.2 µM,-11%
same,growth inhibition,[9]; at 3.7 µM,-13%
same,growth inhibition,[9]; at 11.0 µM,12%
same,growth inhibition,[9]; at 33.0 µM,36%
same,growth inhibition,[9]; at 100.0 µM,51%
same,growth inhibition,[10]; [17],71% (active)
same,growth inhibition,[10]; [18],59%
same,growth inhibition,[10]; at 50.0 µM,77.2% (active)
same,growth inhibition,[11]; at 1.2 µM,-4%
same,growth inhibition,[11]; at 3.7 µM,-3%
same,growth inhibition,[11]; [17],-27%
same,growth inhibition,[11]; at 11.0 µM,5%
same,growth inhibition,[11]; at 33.0 µM,23%
same,growth inhibition,[11]; [18],90% (active)
same,growth inhibition,[11]; at 50.0 µM,84.2% (active)
same,growth inhibition,[11]; at 100.0 µM,48%
same,growth inhibition,[12]; at 1.2 µM,-8%
same,growth inhibition,[12]; at 3.7 µM,-7%
same,growth inhibition,[12]; at 11.0 µM,4%
same,growth inhibition,[12]; at 33.0 µM,41%
same,growth inhibition,[12]; at 100.0 µM,62%
same,growth inhibition,[13]; at 1.2 µM,-3%
same,growth inhibition,[13]; at 3.7 µM,-4%
same,growth inhibition,[13]; at 11.0 µM,14%
same,growth inhibition,[13]; at 33.0 µM,45%
same,growth inhibition,[13]; at 100.0 µM,57%
same,growth inhibition,[14]; at 1.2 µM,-2%
same,growth inhibition,[14]; at 3.7 µM,2%
same,growth inhibition,[14]; at 11.0 µM,30%
same,growth inhibition,[14]; at 33.0 µM,65%
same,growth inhibition,[14]; at 100.0 µM,70% (active)
same,growth inhibition,[15]; [17],7%
same,growth inhibition,[15]; [18],37%
same,growth inhibition,[15]; at 50.0 µM,82.2% (active)
same,growth inhibition,[16]; at 1.2 µM,0%
same,growth inhibition,[16]; at 3.7 µM,6%
same,growth inhibition,[16]; at 11.0 µM,25%
same,growth inhibition,[16]; at 33.0 µM,45%
same,growth inhibition,[16]; at 100.0 µM,53%
